Measurements reported in PubChem BioAssay AID686979 (National Center for Advancing Translational Sciences (NCATS), 2013).
Among all 420,000 compounds or so, about 50,000 (12%) were called active. Not shown: some 26% with an inconclusive outcome. Calls follow the shape of the dose curve; as a rule, active = well fitted inhibition curve with a large enough effect; inconclusive = small, poorly fitted or top-dose-only effect; inactive = flat fitted curve, though single readings scatter. The list comes from a sample in which actives are over-represented; it also holds similar structures and randomly drawn compounds. Where a SMILES comes first, the peptide text is derived from it. Bridges are numbered along the chain shown (N, C = ends). [ ]: non-standard residue; d: D form. The star is where a group is joined. X4 = CC[C@H](C)CCCCC(=O)*; Dab = NCC[C@H](N)C(=O)O

assay: qHTS for Inhibitors of human tyrosyl-DNA phosphodiesterase 1 (TDP1): qHTS in cells in presence of CPT; details: chicken DT40 Tdp1-/-;hTDP1 cells + 20 nM CPT, ATP luminescence, 48 h; series mostly up to 46.2 µM; activity change, negative = growth inhibition: at the top concentration; also: nearly all actives have a fitted effect of over 55% in size
Procedure, shortened: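 Chicken DT40 Tdp1-/- cells stably complemented with human TDP1 were seeded at 400 cells/well in medium containing 20 nM camptothecin, exposed to pin-transferred compounds, and grown at 37 °C for at least 48 hr. Viability was read as ATP luminescence.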
% is scaled to controls: 0 for no effect and ±100 for the full control effect; potency is read from the fitted curve at half-maximal effect.

| SMILES | activity change, negative = growth inhibition | Potency |
| --- | --- | --- |
| COc1ccc(N2CCN(c3ccc([N+](=O)[O-])cc3Cl)CC2)cc1 |  | inactive |
| CCOC(=O)N1CCN(C(=O)C2CCCN(c3ncnc4c3sc3cccc(F)c34)C2)CC1 (stereo not drawn) | -104% (inactive) |  |
| CCCc1ccc(C(O)c2ncc(-c3cccc(OC)c3)[nH]2)cc1 (stereo not drawn) |  | 16.4 µM (active) |
| Cc1cc(=O)oc2c(C)c(OCC(=O)NCCc3ccc(S(N)(=O)=O)cc3)ccc12 | -8.7% (inactive) |  |
| Cc1cc2c(=O)n(CC(=O)NCC(=O)Nc3ccc(C(C)C)cc3)cnc2s1 | 1.73% (inactive) |  |
| CC(=O)c1c(C)oc2ccc(NS(=O)(=O)c3ccc(C(=O)O)cc3)cc12 |  | inactive |
| CC1=C(c2ccc(C)cc2)S(=O)(=O)NC1=NCCCN1CCN(c2cc(C)ccc2C)CC1 |  | 4.61 µM (active) |
| CN(C)CCCNC(=S)N1CCC(c2nc3ccccc3[nH]2)CC1 | 0.871% (inactive) |  |
| COc1ccccc1C(=O)Nc1ccnn1C1CCN(Cc2cnn(C)c2)CC1 | 6.7% (inactive) |  |
| CSc1ccc(S(=O)(=O)N2CCC(C(=O)NCc3ccncc3)CC2)cc1 | 0.718% (inactive) |  |
| C=CC(=O)c1ccc2ccccc2c1 |  | 2.91 µM (active) |
| O=C(NC1CCCCC1)C1CC(=O)N(CCc2ccccc2)C1 (stereo not drawn) | -5.56% (inactive) |  |
| CN(Cc1ccccc1)C(=O)c1cccc(C(=O)N(C)Cc2ccccc2)c1 | -2.28% (inactive) |  |
| CN(CC(=O)Nc1ccc(OC(F)(F)F)cc1)C(=O)C1CCC1 | -22.9% (inactive) |  |
| O=C(O)C1=C(C(=O)O)C2CCC1C2 | 0.326% (inactive) |  |
| CN(C(=O)CSc1nc2ccccc2n1Cc1ccccc1C#N)c1ccccc1 |  | 14.6 µM (active) |
| Cc1ccc(NC(=O)C2CCC(C(C)(C)C)CC2)cc1S(=O)(=O)N1CCOCC1 (stereo not drawn) |  | 13 µM (active) |
| COc1ccccc1/C=C/C(=O)OCC(=O)NC1CCCCCC1 | -22.8% (inactive) |  |
| Cc1ccc(-c2cccc([C@H]3[C@@H]4C=CC[C@@H](C)[C@@H]4C(=O)N3Cc3ccccc3)c2)cc1 |  | 14.6 µM (active) |
| O=c1[nH]c(=O)n(Cc2ccco2)c2c1C(C(F)(F)F)(C(F)(F)F)N=C(c1ccco1)N2 | -13.4% (inactive) |  |

| SMILES | activity change, negative = growth inhibition | Potency |
| --- | --- | --- |
| COc1ccc(NC(=O)Cn2c(=O)cc(C)c3c(C)nn(-c4cccc(Cl)c4C)c32)cc1OC | -8.29% (inactive) |  |
| N#Cc1c(C(F)(F)F)cc(-c2cccs2)nc1N1CCCCC1 | -14.9% (inactive) |  |
| CC(=O)Nc1cccc(NC(=O)CSc2nccn2Cc2ccc(F)cc2)c1 | -29% (inactive) |  |
| C/C(=N\NC(=O)c1ccc(CSc2nc(C)cc(C)n2)cc1)C1CCCCC1 | -9.14% (inactive) |  |
| O=C(O)c1ccccc1OCc1ccccc1Cl | -16.6% (inactive) |  |
| C=C1CCN([C@H](C(=O)NCc2cc(OC)c(OC)c(OC)c2)C(C)C)S(=O)(=O)c2ccccc21 | -1.11% (inactive) |  |
| Cc1ccc2[nH]c(C(=O)O)c(NC(=O)c3ccccc3[N+](=O)[O-])c2c1 | 9.57% (inactive) |  |
| CC[C@H](C)CCCCC(=O)N[C@@H](CCN)C(=O)N[C@H](C(=O)N[C@@H](CCN)C(=O)N[C@H]1CCNC(=O)[C@@H]([C@H](C)O)NC(=O)[C@H](CCN)NC(=O)[C@H](CCN)NC(=O)[C@H](CC(C)C)NC(=O)[C@@H](CC(C)C)NC(=O)[C@H](CCN)NC1=O)[C@@H](C)O (X4-[Dab]T[Dab][Dab][Dab][dL]L[Dab][Dab][dT]; lactam 4-C) | -18.2% [at 21.1 µM] (inactive) |  |
| CCOC(=O)c1cc(S(=O)(=O)NCCc2ccc(OC)c(OC)c2)cn1C | 0.651% (inactive) |  |
| COc1ccc(C(=O)Nc2c(N)nc(SCC(=O)Nc3ccc(C(C)=O)cc3)[nH]c2=O)cc1 | -4.08% (inactive) |  |
| O=C(CCCCCN1C(=O)c2cccc3cccc(c23)C1=O)NCc1ccco1 | 10.3% (inactive) |  |
| CC(Nc1nc(N2CCCC2)nc2ccccc12)c1ccccc1 (stereo not drawn) |  | 23.1 µM (active) |
| O=C(CC1CCCCC1)NCc1ccc(F)cc1 | -1.57% (inactive) |  |
| CC1(C)C[C@H]2C3=CCC4[C@@]5(C)CC[C@H](O)[C@](C)(CO)C5CC[C@@]4(C)[C@]3(C)C[C@@H](O)[C@@]2(CO)[C@@H](O)[C@@H]1O (stereo partly drawn) | -6.68% (inactive) |  |
| COCCn1c(=O)c(-c2ccc(OC)cc2)nc2cnc(Oc3cccc(Cl)c3)nc21 | 4.38% (inactive) |  |
| CC1(C(=O)NCc2ccccc2)CSCC(=O)N1CCCn1ccnc1 (stereo not drawn) | 15.7% (inactive) |  |
| CCCCCCCCCCOC(=O)C[N+](C)(C)CC1CCCCC1O (stereo not drawn) | -13.4% (inactive) |  |
| CC(C)(C(=O)NO)c1ccccc1 | -26.7% (inactive) |  |
| COc1ccc(SCc2cc(=O)c3ccc(C)c(C)c3[nH]2)cc1 | -29.1% (inactive) |  |
| COc1ccccc1-c1c(C#N)c(N)nc2c1CCC2 | 12.8% (inactive) |  |

| SMILES | activity change, negative = growth inhibition | Potency |
| --- | --- | --- |
| Cc1nnc(NC(=O)/C=C/c2ccco2)s1 | 2.69% (inactive) |  |
| COc1ccc2c(c1)c(=O)c(S(=O)(=O)c1ccc(F)cc1)cn2CC(=O)Nc1ccc(C)cc1C | 12.7% (inactive) |  |
| CCN(C(=O)COC(=O)Cc1c(F)cccc1Cl)c1c(N)n(Cc2ccccc2)c(=O)[nH]c1=O | 1.95% (inactive) |  |
| CCOc1ccc(N2CC(c3nc4ccccc4n3CCOc3ccc(OC)cc3)CC2=O)cc1 (stereo not drawn) |  | 20.6 µM (active) |
| Oc1cc(O)c2c(c1)OC(c1ccc(O)c(O)c1)C(O)C2 (stereo not drawn) | -17.7% (inactive) |  |
| Nc1c(N(CCCO)C(=O)C2CCCC2)c(=O)[nH]c(=O)n1Cc1ccccc1 | -20.6% (inactive) |  |
| N#CC1(NC(=O)COC(=O)Cc2n[nH]c(=O)c3ccccc23)CCCCC1 | -2.98% (inactive) |  |
| COc1ccc(-c2nc3nc(C)cc(C)n3c2Nc2c(C)cccc2C)cc1 |  | 16.4 µM (active) |
| Cc1ccc(NC(=O)c2ccn(C(=O)Nc3ccccc3)n2)c(C)c1 | -14.8% (inactive) |  |
| O=C(NCCc1ccccc1)C(=O)NCC(c1ccco1)S(=O)(=O)c1ccccc1 (stereo not drawn) | -27.8% (inactive) |  |
| CCCCC[C@H]1CN(C2CCCCC2)C(=O)[C@@H]1CC(=O)NCc1ccc(OC)cc1 |  | 16.4 µM (active) |
| Cc1ccccc1NC(=O)c1ccccc1NS(=O)(=O)c1cccc2cccnc12 | 6.92% (inactive) |  |
| CCCCCCCN=C(C)c1ccccc1O | 10.7% (inactive) |  |
| COC(CNC(=O)Cn1ncc2ccsc2c1=O)OC | -2.79% (inactive) |  |
| NC(=O)c1ccc(NC(=O)COC(=O)c2c3c(nc4ccccc24)/C(=C\c2ccc4c(c2)OCO4)CCC3)cc1 |  | 11.6 µM (active) |
| CCC(C)(C)NC(=O)CN(C(=O)C(=O)Nc1ccc2c(c1)OCCO2)C(C)(C)CC | -19.8% (inactive) |  |
| Cc1ccc(S(=O)(=O)N2CCc3cc(C(=O)Nc4ccc(Cl)cc4C)ccc32)cc1 | -7.99% (inactive) |  |
| CC(OC(=O)CNC(=O)c1cccc(F)c1)C(=O)NC1CCCCC1C (stereo not drawn) | -0.171% (inactive) |  |
